# Values joined by “and” are separate entries in the source; they are usually repeats but may differ in a detail not shown here. Identical values can stand only once. Compounds without any hit were thinned out: in the full panel of roughly 83,000, 20% have a hit.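 Compound tested at a single concentration for 48 hours in 96-well plates; a percent growth value below 10 was scored as active.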 Active and inactive are the calls of the source.
# System: HL-60(TB) leukemia
# Experiment: NCI-60 one-dose screen, 48 h (100 = growth as untreated, 0 = no growth, -100 = all killed)
# Conditions: 10 µM unless noted
row,SMILES,growth
1,CC1=C(CC(=O)c2cccc([N+](=O)[O-])c2)C(=O)c2ccccc2C1=O,1.83% (active)
2,N#C/C(=C\c1ccc(Br)cc1)n1nnc2ccc(F)cc21,-23.2% (active)
3,COc1ccc(C)cc1NC(=O)SC(C)C,94.7% [100 µM] (inactive)
4,COc1ccc(CN2C(=O)/C(=C\C(=O)c3ccc(OCCN4CCCCC4)cc3)c3ccccc32)cc1,20% (inactive)
5,c1ccc(-c2cn3ccnc3c(-c3ccc4ncn(C5CCCCC5)c4c3)n2)cc1,32.9% (inactive)
6,COC(=O)c1ccc2c(c1)nc(-c1cc3ccccc3[nH]c1=O)n2-c1cc(C(C)(C)C)[nH]n1,-16.9% (active)
7,CSc1nc2sc3cc(Cl)ccc3n2c(=N)c1C#N,121% (inactive)
8,N=C(N)c1ccc(-c2ccc(-c3ccccc3)o2)nc1,54.1% (inactive)
9,OCc1cnccc1NC12CC3CC(CC(C3)C1)C2,85.3% (inactive)
10,Cc1c(-n2nnc(-c3nc4ccccc4s3)c2N)c(=O)n(-c2ccccc2)n1C,99.2% (inactive)
11,CCCC(=O)Oc1ccc(/C(=C(\C)c2ccc(OC)cc2)c2ccc(OCCN3CCCCC3)cc2)cc1,89.6% (inactive)
12,CCC(O)c1ccccc1 (centres undefined),98.6% (inactive) and 77.4% (inactive)
13,C#Cc1ccc(NC(=O)c2ccc(/C=C/C(=O)c3nccn3C)cc2)cc1,-27.2% (active)
14,CN1CCN(CCOc2cc(OC3CCOCC3)c3c(Nc4c(Cl)ccc5c4OCO5)ncnc3c2)CC1,101% (inactive)
15,CCOC(=O)c1c2c(n3ccc(C)cc13)C(=O)c1ccccc1C2=O,76.1% (inactive)
16,Cc1nc(Nc2n[nH]c3c2CN(C(=O)N[C@H](CN(C)C)c2ccccc2)C3(C)C)c2sccc2n1,-30.6% (active)
17,O=C(CSc1nnc(-c2ccc(NC(=O)c3cccnc3)cc2)o1)N[C@@H](Cc1ccc(O)cc1)C(=O)O,99.4% (inactive)
18,CCCCCCCCCCCCCCCC(N)c1ccccc1 (centres undefined),-14.3% (active)
19,COc1ccc(/C=N\Nc2ccc([N+](=O)[O-])cn2)cc1OC,100% (inactive)
20,CCCCOc1ccc(/C=N/NC(N)=S)cc1,60.5% (inactive)

row,SMILES,growth
1,O=C(Nc1cccc(F)c1)c1cc(=O)[nH]c2cc(Br)ccc12,3.41% (active)
2,Cc1cc(CCNC=O)c(C)c2c1sc1ccccc12,91.9% (inactive)
3,Cc1ccc2nc(C[n+]3ccc4ccccc4c3)ccc2c1,26.1% (inactive)
4,CC[Si](CC)(CC)OC1[C@@H](O[Si](CC)(CC)CC)[C@@H](CNC(=O)NC)O[C@H]1n1cnc2c(NC(=O)Nc3ccccc3)ncnc21 (some centres undefined),-39.6% (active)
5,COc1cc(C2c3cc(OC(C)=O)c(OC)cc3CC3C(=O)OCC32)ccc1OC(C)=O (centres undefined),71.7% (inactive)
6,COc1ccc(C(=O)Nc2ncc(Cc3ccc(F)cc3)s2)cc1,-2.26% (active)
7,CC1CCCc2sc3nc(NNC(=O)c4cnccn4)n(-c4ccccc4)c(=O)c3c21 (centres undefined),-33.4% (active) and -12.4% (active)
8,COc1cc(-c2csc(NC(=O)Nc3cccc(C(F)(F)F)c3)n2)cc(OC)c1OC,44.6% (inactive)
9,COc1ccc(-c2c(N)n[nH]c2-c2cc(OC)c3c(c2)OCCO3)cc1,47.1% (inactive)
10,COc1ccc2c(c1)O/C(=C/c1ccc(OCC(=O)c3ccccc3)cc1)C2=O,88.7% (inactive)
11,O=c1ccn2nc3ccccc3c2[nH]1,93.1% (inactive)
12,O=C1N[C@H]2[C@H](CS[C@H]2CCCCC(=O)N(CCP(c2ccccc2)c2ccccc2)CCP(c2ccccc2)c2ccccc2)N1,72.8% (inactive)
13,CCN(CC)CCC(CNc1ccnc2cc(Cl)ccc12)c1ccc(OC)cc1 (centres undefined),63.7% (inactive) and 61.7% (inactive)
14,NC(=S)Cc1ccccc1,99.1% (inactive)
15,Cc1cc(C)cc(CCCCCCCCCCCCCCCCCC(=O)O)c1,71% (inactive)
16,CCc1ccc(-c2ccc(NC3CCCCCC3)nn2)cc1S(N)(=O)=O,121% (inactive)
17,CCN1C(=O)N[C@H]2[C@@H]3NC(=O)c4ccc(Cl)n4[C@@H]3C[C@]21O,-20.6% (active)
18,N#Cc1c(-c2ccccc2)cc(-c2ccccc2)n(CCCC(=O)Nc2ccccc2N)c1=O,21.5% (inactive)
19,COc1ccc(Cl)cc1NC(=O)c1cc2c([nH]1)-c1nc(NC(=O)C(C)(C)C)sc1CC2,60.9% (inactive)

# — PubChem BioAssay (NCI)
